Experimental data taken from the supplement of paper PMC6555819.

How the values were obtained:
Assay in all cases: PBM binding z-score (relative to random genomic background probes); higher = stronger binding; sequences stand for … in GC…GCGATTGACAGCGTAGAATGAAGG
[1] = test system: PPARg:RXRa DBDmut IVT, anti-RXR (DBD mutation: RXRa K156A/R161A, NR concentration 270 nM, RXRa partner concentration 90 nM)
Procedure, shortened: (§1)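 Probes were double-stranded and carried 34-nt variable regions with direct-repeat seeds, single-nucleotide variants, half-site ablations and random human genomic background sequences, printed on custom Agilent 4×180K protein-binding microarrays. Arrays were incubated 1 h with ligand-free nuclear receptor dimers in PBS pH 7.4, 2% milk, 0.02% Triton X-100, 1 mM DTT, 0.2 mg/mL BSA and 0.4 mg/ml salmon testes DNA. Antibodies against each partner (one per run) detected binding, and scanned fluorescence was regression-normalized. Binding z-scores use the random background probes as reference.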

[2] = test system: PPARg:RXRa IVT, anti-PPARg (NR concentration 270 nM, RXRa partner concentration 90 nM)
Procedure, shortened: as §1

[3] = test system: PPARg DBDmut:RXRa IVT, anti-PPARg (DBD mutation: PPARg1 K132A/R137A, NR concentration 270 nM, RXRa partner concentration 90 nM)
Procedure, shortened: as §1

[4] = test system: PPARg DBDmut IVT, anti-PPARg (DBD mutation: PPARg1 K132A/R137A, NR concentration 270 nM)
Procedure, shortened: as §1

[5] = test system: PPARg homodimer (NR concentration 180 nM)
Procedure, shortened: as §1

[6] = test system: PXR:RXRa (NR concentration 270 nM, RXRa partner concentration 90 nM)
Procedure, shortened: as §1

[7] = test system: PXR homodimer (NR concentration 270 nM)
Procedure, shortened: as §1

[8] = test system: RARa:RXR (NR concentration 270 nM, RXRa partner concentration 90 nM)
Procedure, shortened: as §1

[9] = test system: RARa homodimer (NR concentration 270 nM)
Procedure, shortened: as §1

[10] = test system: RARb:RXRa (NR concentration 270 nM, RXRa partner concentration 90 nM)
Procedure, shortened: as §1

[11] = test system: RARb homodimer (NR concentration 270 nM)
Procedure, shortened: as §1

[12] = test system: RARg:RXRa (NR concentration 270 nM, RXRa partner concentration 90 nM)
Procedure, shortened: as §1

[13] = test system: RARg homodimer (NR concentration 270 nM)
Procedure, shortened: as §1

[14] = test system: RXRa DBDmut IVT, anti-RXR (DBD mutation: RXRa K156A/R161A, NR concentration 90 nM)
Procedure, shortened: as §1

[15] = test system: RXRa homodimer (NR concentration 180 nM)
Procedure, shortened: as §1

[16] = test system: THRa:RXRa (NR concentration 90 nM, RXRa partner concentration 90 nM)
Procedure, shortened: as §1

[17] = test system: THRa homodimer (NR concentration 90 nM)
Procedure, shortened: as §1

[18] = test system: VDR:RXRa (NR concentration 270 nM, RXRa partner concentration 90 nM)
Procedure, shortened: as §1

[19] = test system: VDR homodimer (NR concentration 270 nM)
Procedure, shortened: as §1

Sequence	PBM binding z-score [1]	PBM binding z-score [2]	PBM binding z-score [3]	PBM binding z-score [4]	PBM binding z-score [5]	PBM binding z-score [6]	PBM binding z-score [7]	PBM binding z-score [8]	PBM binding z-score [9]	PBM binding z-score [10]	PBM binding z-score [11]	PBM binding z-score [12]	PBM binding z-score [13]	PBM binding z-score [14]	PBM binding z-score [15]	PBM binding z-score [16]	PBM binding z-score [17]	PBM binding z-score [18]	PBM binding z-score [19]
TAGCCTAGGTCAGACCGGGCCAGTATACGCTATA	0.42	1.13	-0.551	-1.06	0.235	0.913	-0.412	1.14	-1.16	3	2.24	2.62	3.34	-0.68	1.38	3.99	-0.0936	0.854	-0.324
CGTACAGGGTCAGCTAGGCCAGAGTAGGGACGGC	1.75	2.64	0.166	-0.287	1.47	2.28	-0.805	3.32	-0.147	4.16	3.07	4.55	4.77	1.93	4.1	3.05	0.562	3.78	1.14
GCGACTGGGGCAAAGCAGGTTTCCATAAGGTTGG	4.2	3.02	-0.184	-0.615	-0.0282	-0.473	-0.449	-0.165	-0.557	0.376	-0.0206	-0.174	-0.133	0.157	-0.342	1.21	-0.028	-0.475	-0.34
CGAACGAGGGCATGAGATGATAGCAAATGCCGAT	2.91	1.69	0.746	-0.282	0.685	0.00253	-0.206	0.422	0.183	1.79	0.674	1.28	1.64	1.82	0.882	0.979	-0.224	0.478	0.831
GCAGACAGTTGAAACGCAGGTAACTCAGGGTGGC	-0.661	-0.74	-1.02	-0.586	-0.714	-0.372	-0.779	0.0801	-0.512	-0.0972	-0.639	0.0568	-0.397	-0.408	0.339	0.919	-0.565	-0.517	-0.832
ATCTCTAGGTAAAGATAGTACAGTGAATGCAAAT	1.46	1.59	1.31	1.08	1.02	0.0817	0.418	0.0539	1.54	0.0238	0.0852	0.268	0.707	-0.147	0.301	0.452	0.0174	0.325	0.54
GCTCGGTGGACAAGGTCAGAGCTTTGTCCGTAGA	0.124	0.413	-1.69	-0.301	0.136	1.68	-0.455	2.25	-0.966	2.68	2.7	2.44	2.14	0.246	1.96	2.48	1.14	1.48	0.24
ACTAGCAGGCGAAGTTTGGGTCACTCAAACAAAG	-0.461	0.0553	-0.763	-1.05	-0.0559	0.583	-0.27	1.15	-0.491	1.14	1.48	0.795	0.54	-0.3	0.656	1.91	0.813	0.191	-0.246
ATCTCTAGGTAAAAGTTCAGCGAATCCCGAGGAT	2.55	4.3	1.19	1.67	2.4	2.46	1.54	2.48	0.715	2.93	2.76	2.88	3.02	0.792	2.62	1.58	0.0924	1.69	1.07
AGAATGAGGTTATACGTAGATCAGGGACGAAAGT	3.78	2.16	1.14	1.42	0.4	1.12	0.405	1.49	0.392	1.42	0.962	1.77	1.35	1.87	2.14	2.39	0.878	1.46	1.06
CCGTCTGGGGCAAGGTTACCATAACGCACAGCCA	1.75	2.43	-0.591	-1.54	0.46	0.036	-0.461	0.632	0.0974	1.72	1.05	1.06	1.13	-0.58	0.988	1.15	0.197	0.236	0.0669
TAGCCTGGGTCATTGGGCCAGTATAGTACGCATC	1.27	3.57	0.337	-0.475	0.764	1.44	-1.02	2.07	-0.67	3.34	2.47	3.67	3.47	0.363	3.04	1.99	-0.547	1.97	0.472
TGAATGAGGTTATAAGATCAGGGAGCGTTGCAAA	0.796	1.56	0.774	-0.572	0.0916	0.406	-0.17	0.968	-0.286	1.03	-0.251	1.37	0.756	0.685	1.8	1.61	-0.245	0.606	0.229
ACTAGTTGGTCGGCTGAGGTCACACACAATTCGG	0.828	2.09	0.508	0.979	2.33	5	2.11	4.72	1.23	3.08	4.05	3.76	3.25	1.12	4.19	4.77	5.24	3.94	3.84
CCTACTGGGCCATTCAGAGGTCATTGGTCATATG	3.85	4.26	-0.0478	0.266	1.61	4.57	2.34	4.46	0.727	3.03	4.14	4.18	2.64	0.884	3.6	3.14	1.34		3.34
